PubChem BioAssay (EPA / NIEHS)
Calls of active or inactive are those of the source. The calls were made as follows: active = hit-call score of the fitted dose curve at least 0.9, where 1 is the maximum; inactive = score below 0.9.

Experiments:
Conditions in all cases: mRNA level, 48 h; actives raise or lower the signal
[1] = read-out: ABC Transporter (ABCB11), ABCB11 (gene 8647); assay: LTEA_HepaRG_ABCB11: Life Technologies and Expression Analysis (LTEA) Assay for ABC Transporter (ABCB11) using HepaRG (AID 2283463)
Method in brief: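 HepaRG, 48 h exposure, 8-pt half-log CRC top 100 uM, 0.5% DMSO vehicle, duplicates. Readout: TaqMan qRT-PCR of ABCB11 mRNA, housekeeping-normalized (ACTB/GAPDH/POLR2A). Bidirectional fit vs DMSO baseline.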

[2] = read-out: ABC Transporter (ABCC2), ABCC2 (gene 1244); assay: LTEA_HepaRG_ABCC2: Life Technologies and Expression Analysis (LTEA) Assay for ABC Transporter (ABCC2) using HepaRG (AID 2283464)
Method in brief: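 HepaRG, 48 h post-plating; serum-free induction medium; cpd 8-pt, 100 uM top, half-log, 0.5% DMSO, duplicate, 48 h. Readout: ABCC2 mRNA by qRT-PCR, norm. ACTB/GAPDH/POLR2A. Bidirectional fit vs DMSO baseline.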

[3] = read-out: Broad substrate specificity ATP-binding cassette transporter ABCG2 (Homo sapiens) (UniProt Q9UNQ0); assay: LTEA_HepaRG_ABCG2: Life Technologies and Expression Analysis (LTEA) Assay for ABC Transporter (ABCG2) using HepaRG (AID 2283465)
Method in brief: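 HepaRG, 48 h exposure, 8-pt half-log series from 100 uM, 0.5% DMSO vehicle, duplicates. Readout: ABCG2 transcript by qRT-PCR (Fluidigm array), housekeeping-normalized; bidirectional curve fit relative to DMSO baseline.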

[4] = read-out: Peroxisomal acyl-coenzyme A oxidase 1 (ACOX1) gene, ACOX1 (gene 51); assay: LTEA_HepaRG_ACOX1: Life Technologies and Expression Analysis (LTEA) Assay for Peroxisomal acyl-coenzyme A oxidase 1 (ACOX1) gene using HepaRG (AID 2283467)
Method in brief: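 HepaRG, 48 h chemical exposure, 8-pt half-log series from 100 uM top, 0.5% DMSO vehicle, duplicates. Readout: ACOX1 mRNA by Fluidigm qRT-PCR, housekeeping-normalized; bidirectional fit vs DMSO baseline.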

[5] = read-out: Alkaline Phosphatase, Placental (ALPP) gene, ALPP (gene 250); assay: LTEA_HepaRG_ALPP: Life Technologies and Expression Analysis (LTEA) Assay for Alkaline Phosphatase, Placental (ALPP) gene using HepaRG (AID 2283468);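 as to AC50: differentiated human HepaRG liver cells in serum-free induction medium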
Method in brief: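 HepaRG, 48 h plating then 48 h dosing, serum-free induction medium, 0.5% DMSO. 8 conc, half-log, max 100 uM, duplicates. Endpoint: ALPP transcript by qRT-PCR, housekeeping-normalized; gain or loss fitted vs DMSO.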

[6] = read-out: Bcl-2 (BAD) gene, BAD (gene 572); assay: LTEA_HepaRG_BAD: Life Technologies and Expression Analysis (LTEA) Assay for Bcl-2 (BAD) gene using HepaRG (AID 2283469)
Method in brief: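 HepaRG, 48 h exposure, 8-pt half-log curve from 100 uM in 0.5% DMSO, duplicates. Readout: TaqMan qRT-PCR for BAD mRNA, housekeeping-normalised (ACTB/GAPDH/POLR2A); gain or loss fitted against DMSO baseline.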

[7] = read-out: Bcl-2 (BAX) gene, BAX (gene 581); assay: LTEA_HepaRG_BAX: Life Technologies and Expression Analysis (LTEA) Assay for Bcl-2 (BAX) gene using HepaRG (AID 2283470)
Method in brief: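 Gene expression measured by Fluidigm qRT-PCR with three housekeeping genes for normalisation. HepaRG cells, plated 48 h beforehand, treated 48 h at up to 100 uM (8-point, half-log) in 0.5% DMSO. Bidirectional fitting versus DMSO.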

[8] = read-out: adenosine kinase (ADK) gene, ADK (gene 132); assay: LTEA_HepaRG_ADK: Life Technologies and Expression Analysis (LTEA) Assay for adenosine kinase (ADK) gene using HepaRG (AID 2283471)
Method in brief: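 Following 48 h exposure of HepaRG cells in 0.5% DMSO (top concentration 100 uM, duplicate wells), ADK mRNA induction or suppression was measured by qRT-PCR, normalised to ACTB/GAPDH/POLR2A, and fitted bidirectionally relative to vehicle.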

[9] = read-out: Alpha-fetoprotein (AFP) gene, AFP (gene 174); assay: LTEA_HepaRG_AFP: Life Technologies and Expression Analysis (LTEA) Assay for Alpha-fetoprotein (AFP) gene using HepaRG (AID 2283472)
Method in brief: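 AFP transcript measured by TaqMan qRT-PCR with three housekeeping genes for normalization, after 48 h chemical treatment of HepaRG cells (top 100 uM, half-log steps, 0.5% DMSO). Gain or loss fitted against vehicle.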

[10] = read-out: Apoptosis regulator Bcl-2 (Homo sapiens) (UniProt P10415); assay: LTEA_HepaRG_BCL2: Life Technologies and Expression Analysis (LTEA) Assay for Bcl-2 gene using HepaRG (AID 2283475)
Method in brief: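 qRT-PCR of BCL2 transcript, normalized to three housekeeping genes (ACTB, GAPDH, POLR2A), after 48 h chemical exposure of HepaRG cells; concentrations top 100 uM with half-log dilutions, 0.5% DMSO vehicle, duplicates; changes up or down fitted relative to vehicle.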

[11] = read-out: Bcl-2 (BID) gene, BID (gene 637); assay: LTEA_HepaRG_BID: Life Technologies and Expression Analysis (LTEA) Assay for Bcl-2 (BID) gene using HepaRG (AID 2283476)
Method in brief: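 Duplicate 48 h treatments of HepaRG cells in serum-free induction medium spanned 100 uM downward in half-log steps, 0.5% DMSO. Transcript change quantified by qRT-PCR against three housekeeping genes, fitted up or down versus DMSO.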

[12] = read-out: Caspase-3 (Homo sapiens) (UniProt P42574); assay: LTEA_HepaRG_CASP3: Life Technologies and Expression Analysis (LTEA) Assay for cysteine-aspartic acid protease (CASP3) using HepaRG (AID 2283477)
Method in brief: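 Read-out is CASP3 mRNA level by TaqMan qRT-PCR in human HepaRG cells after 48 h chemical exposure. Eight half-log concentrations topping at 100 uM were tested in 0.5% DMSO; gain or loss was fitted relative to DMSO.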

[13] = read-out: Cytochrome P450 (CYP24A1), CYP24A1 (gene 1591); assay: LTEA_HepaRG_CYP24A1: Life Technologies and Expression Analysis (LTEA) Assay for Cytochrome P450 (CYP24A1) using HepaRG (AID 2283478)
Method in brief: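 HepaRG, 48 h chemical exposure, 8-pt half-log CRC from 100 uM, 0.5% DMSO vehicle, duplicates. Endpoint: CYP24A1 mRNA by Fluidigm TaqMan qRT-PCR, normalized ACTB/GAPDH/POLR2A; gain/loss fit vs DMSO.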

[14] = read-out: Cytochrome P450 (CYP1A2), CYP1A2 (gene 1544); assay: LTEA_HepaRG_CYP1A2: Life Technologies and Expression Analysis (LTEA) Assay for Cytochrome P450 (CYP1A2) using HepaRG (AID 2283479)
Method in brief: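 CYP1A2 transcript induction or loss, quantified by Fluidigm qRT-PCR against three housekeeping genes, was fitted bidirectionally against 0.5% DMSO controls. Human HepaRG cells received eight half-log concentrations from 100 uM over 48 h.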

[15] = read-out: Cytochrome P450 (CYP2B6), CYP2B6 (gene 1555); assay: LTEA_HepaRG_CYP2B6: Life Technologies and Expression Analysis (LTEA) Assay for Cytochrome P450 (CYP2B6) using HepaRG (AID 2283481)
Method in brief: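 HepaRG cells plated 48 h, switched to serum-free induction medium, then dosed 48 h (8 points, half-log from 100 uM, 0.5% DMSO). RNA isolated; CYP2B6 expression measured by qRT-PCR; gain or loss fitted relative to DMSO.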

[16] = read-out: Cytochrome P450 2C19 (Homo sapiens) (UniProt P33261); assay: LTEA_HepaRG_CYP2C19: Life Technologies and Expression Analysis (LTEA) Assay for CYP2C19 using HepaRG (AID 2283482)
Method in brief: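 Transcript levels of CYP2C19 were quantified by qRT-PCR after HepaRG cells were treated for 48 hours with test chemicals up to 100 uM (eight half-log concentrations, 0.5% DMSO vehicle). Gain or loss of signal was fitted relative to DMSO.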

[17] = read-out: cysteine-aspartic acid protease (CASP8), CASP8 (gene 841); assay: LTEA_HepaRG_CASP8: Life Technologies and Expression Analysis (LTEA) Assay for cysteine-aspartic acid protease (CASP8) using HepaRG (AID 2283480)
Method in brief: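 qRT-PCR readout of CASP8 mRNA, normalized to three housekeeping genes, after 48 h chemical exposure of HepaRG cells; 8-point half-log series, top 100 uM, 0.5% DMSO vehicle. Bidirectional curve fitting against DMSO baseline.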

Measured: AC50

Chain of Apoptosis regulator Bcl-2 (Homo sapiens) (P10415 whole entry, looked up): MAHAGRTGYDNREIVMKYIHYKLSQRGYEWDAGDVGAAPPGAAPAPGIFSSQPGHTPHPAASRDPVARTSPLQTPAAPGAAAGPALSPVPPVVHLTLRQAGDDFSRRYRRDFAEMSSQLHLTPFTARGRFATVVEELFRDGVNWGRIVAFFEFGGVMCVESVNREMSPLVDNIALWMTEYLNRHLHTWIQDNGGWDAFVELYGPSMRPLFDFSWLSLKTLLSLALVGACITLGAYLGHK
Chain of Cytochrome P450 2C19 (Homo sapiens) (P33261 whole entry, looked up): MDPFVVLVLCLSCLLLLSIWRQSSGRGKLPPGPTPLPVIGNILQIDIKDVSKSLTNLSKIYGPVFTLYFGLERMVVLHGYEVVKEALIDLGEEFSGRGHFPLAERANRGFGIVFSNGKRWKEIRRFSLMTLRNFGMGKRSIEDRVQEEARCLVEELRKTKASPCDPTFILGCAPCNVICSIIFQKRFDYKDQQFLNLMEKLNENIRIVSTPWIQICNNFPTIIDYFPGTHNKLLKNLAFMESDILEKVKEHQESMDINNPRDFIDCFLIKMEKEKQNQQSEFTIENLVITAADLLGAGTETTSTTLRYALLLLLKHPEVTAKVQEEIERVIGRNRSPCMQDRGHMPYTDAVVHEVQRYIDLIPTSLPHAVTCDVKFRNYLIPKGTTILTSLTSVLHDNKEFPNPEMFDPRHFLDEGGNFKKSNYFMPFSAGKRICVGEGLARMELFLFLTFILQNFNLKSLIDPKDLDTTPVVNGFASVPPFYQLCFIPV
Chain of Broad substrate specificity ATP-binding cassette transporter ABCG2 (Homo sapiens) (Q9UNQ0 whole entry, looked up): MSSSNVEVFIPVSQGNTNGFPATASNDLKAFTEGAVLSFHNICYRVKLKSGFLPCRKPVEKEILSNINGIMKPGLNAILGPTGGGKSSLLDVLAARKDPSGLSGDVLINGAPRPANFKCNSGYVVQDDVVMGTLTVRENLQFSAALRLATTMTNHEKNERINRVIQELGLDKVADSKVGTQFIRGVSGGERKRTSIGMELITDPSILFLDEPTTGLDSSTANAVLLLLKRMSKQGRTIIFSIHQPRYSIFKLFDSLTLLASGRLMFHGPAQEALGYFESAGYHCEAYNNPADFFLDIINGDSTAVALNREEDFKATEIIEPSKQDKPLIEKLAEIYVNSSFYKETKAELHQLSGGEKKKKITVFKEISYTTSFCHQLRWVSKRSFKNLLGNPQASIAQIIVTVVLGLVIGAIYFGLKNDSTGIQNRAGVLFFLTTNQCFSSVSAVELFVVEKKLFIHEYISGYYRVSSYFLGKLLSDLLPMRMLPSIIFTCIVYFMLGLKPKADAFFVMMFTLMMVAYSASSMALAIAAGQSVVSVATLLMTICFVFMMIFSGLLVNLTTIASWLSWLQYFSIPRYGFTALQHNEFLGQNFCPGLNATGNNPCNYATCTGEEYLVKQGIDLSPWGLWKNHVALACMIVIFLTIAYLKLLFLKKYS
Chain of Caspase-3 (Homo sapiens) (P42574 whole entry, looked up): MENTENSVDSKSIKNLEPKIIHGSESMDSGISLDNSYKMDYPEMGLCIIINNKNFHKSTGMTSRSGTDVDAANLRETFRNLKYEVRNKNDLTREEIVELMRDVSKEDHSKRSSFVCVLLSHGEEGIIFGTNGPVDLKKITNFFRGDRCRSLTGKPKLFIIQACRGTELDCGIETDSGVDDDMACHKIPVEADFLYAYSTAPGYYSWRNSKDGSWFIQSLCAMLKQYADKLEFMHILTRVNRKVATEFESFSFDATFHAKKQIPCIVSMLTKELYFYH

O=C(O)COc1nc(Cl)c(Cl)cc1Cl
active: [1] 23.2 µM | [15] 51 µM | [16] 51 µM
not listed: [17]
inactive: all other assays above

COP(N)(=O)SC (stereo not given)
not listed: [17]
inactive: all other assays above

C#CCOS(=O)OC1CCCCC1Oc1ccc(C(C)(C)C)cc1 (stereo not given)
inactive: [5] | [6] | [7] | [13] | [14]
active: [1] 23.2 µM | [2] 23.6 µM | [3] 50 µM | [4] 29.1 µM | [8] 30.1 µM | [9] 29.5 µM | [10] 81.7 µM | [11] 11.4 µM | [12] 29 µM | [15] 26.6 µM | [16] 26.3 µM

COC(=O)c1ccccc1C(=O)OC
not listed: [17]
inactive: all other assays above

CN(C)C(=S)SSC(=S)N(C)C
active: [15] 50 µM
not listed: [17]
inactive: all other assays above

COC(=O)N(OC)c1ccccc1COc1ccn(-c2ccc(Cl)cc2)n1
inactive: [2] | [5] | [6] | [13]
active: [1] 38.4 µM | [3] 25 µM | [4] 77.8 µM | [7] 66.7 µM | [8] 77.8 µM | [9] 24.9 µM | [10] 89.9 µM | [11] 75.3 µM | [12] 79.5 µM | [14] 12.4 µM | [15] 78.1 µM | [16] 77.8 µM

Fc1ccc(Oc2ccnc3cc(Cl)cc(Cl)c23)cc1
active: [1] 89.8 µM | [3] 50 µM | [5] 50 µM | [9] 89 µM | [14] 14.1 µM | [15] 11.9 µM
inactive: all other assays above

N#Cc1nn(-c2c(Cl)cc(C(F)(F)F)cc2Cl)c(N)c1S(=O)C(F)(F)F (stereo not given)
inactive: [2] | [6] | [8] | [11] | [12] | [13]
active: [1] 27.8 µM | [3] 23.5 µM | [4] 50.2 µM | [5] 11.5 µM | [7] 32.6 µM | [9] 15.9 µM | [10] 34.6 µM | [14] 58.3 µM | [15] 28.9 µM | [16] 29.9 µM

CCNc1nc(Cl)nc(NCC)n1
active: [14] 50 µM | [15] 11.3 µM
not listed: [17]
inactive: all other assays above

N#Cc1cc(Br)c(O)c(Br)c1
inactive: [6] | [7] | [11] | [13]
active: [1] 19.9 µM | [2] 14 µM | [3] 10.2 µM | [4] 11.1 µM | [5] 8.91 µM | [8] 6.14 µM | [9] 13.9 µM | [10] 10 µM | [12] 7.76 µM | [14] 12.9 µM | [15] 9.97 µM | [16] 13.9 µM

COc1ccc(C(c2ccc(OC)cc2)C(Cl)(Cl)Cl)cc1
active: [1] 86.7 µM | [2] 14.1 µM | [9] 78.4 µM | [10] 86.3 µM | [15] 12.4 µM | [16] 12.7 µM
not listed: [5] | [17]
inactive: all other assays above

O=C(Nc1ccccc1)Nc1ccnc(Cl)c1
inactive: [7] | [11] | [13] | [17]
active: [1] 26.5 µM | [2] 89.9 µM | [3] 83.9 µM | [4] 73.7 µM | [5] 3.48 µM | [6] 74.2 µM | [8] 78.2 µM | [9] 25.2 µM | [10] 69.8 µM | [12] 69.9 µM | [14] 25.8 µM | [15] 88.4 µM | [16] 79 µM

CC1COC(Cn2cncn2)(c2ccc(Oc3ccc(Cl)cc3)cc2Cl)O1 (stereo not given)
inactive: [6] | [8] | [12] | [14]
active: [1] 11.2 µM | [2] 34.4 µM | [3] 12.6 µM | [4] 50 µM | [5] 10.9 µM | [7] 13 µM | [9] 11 µM | [10] 12.8 µM | [11] 12 µM | [13] 50 µM | [15] 9.66 µM | [16] 27.1 µM

C=CCC1=C(C)[C@@H](OC(=O)[C@@H]2[C@@H](C=C(C)C)C2(C)C)CC1=O
active: [1] 50 µM | [5] 81.2 µM | [9] 50 µM | [15] 85.4 µM
not listed: [17]
inactive: all other assays above
